# Screens from PubChem.
# A selection: hits, their analogues and other compounds. The true share with any hit is near 4%.
# GRIN3A LBD mod: binders of NR3A ligand-binding domain, primary screen, biophysical, differential scanning fluorimetry, uHTS | Tm shift relative to glycine control, % at 25 µM | Glutamate receptor ionotropic, NMDA 3A (GRIN3A) ligand-binding domain | NR3A LBD differential scanning fluorimetry, Tm shift; 0% = protein alone, 100% = glycine-bound protein | 2.5% of 340,000 active | AID 1259313, 2017;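 active = melting temperature shift of at least 10% of the positive control shift, at one fixed dose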
# FAS TE block: FAS thioesterase domain inhibitors, primary screen, biochemical, fluorescence intensity, uHTS. Fatty acid synthase (Homo sapiens), P49327. recombinant FAS-TE, OMFH fluorogenic substrate, fluorescence endpoint. inhibition, % at 15 µM. 0.67% of 360,000 active. AID 602261, 2012;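 active = compounds whose normalised, plate-corrected inhibition of enzyme fluorescence in the single-dose primary screen is 50% or more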;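 also: 0% = DMSO with enzyme and 100% = substrate without enzyme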
# Target sequence (P49327 whole entry, looked up, the tested form may be a part): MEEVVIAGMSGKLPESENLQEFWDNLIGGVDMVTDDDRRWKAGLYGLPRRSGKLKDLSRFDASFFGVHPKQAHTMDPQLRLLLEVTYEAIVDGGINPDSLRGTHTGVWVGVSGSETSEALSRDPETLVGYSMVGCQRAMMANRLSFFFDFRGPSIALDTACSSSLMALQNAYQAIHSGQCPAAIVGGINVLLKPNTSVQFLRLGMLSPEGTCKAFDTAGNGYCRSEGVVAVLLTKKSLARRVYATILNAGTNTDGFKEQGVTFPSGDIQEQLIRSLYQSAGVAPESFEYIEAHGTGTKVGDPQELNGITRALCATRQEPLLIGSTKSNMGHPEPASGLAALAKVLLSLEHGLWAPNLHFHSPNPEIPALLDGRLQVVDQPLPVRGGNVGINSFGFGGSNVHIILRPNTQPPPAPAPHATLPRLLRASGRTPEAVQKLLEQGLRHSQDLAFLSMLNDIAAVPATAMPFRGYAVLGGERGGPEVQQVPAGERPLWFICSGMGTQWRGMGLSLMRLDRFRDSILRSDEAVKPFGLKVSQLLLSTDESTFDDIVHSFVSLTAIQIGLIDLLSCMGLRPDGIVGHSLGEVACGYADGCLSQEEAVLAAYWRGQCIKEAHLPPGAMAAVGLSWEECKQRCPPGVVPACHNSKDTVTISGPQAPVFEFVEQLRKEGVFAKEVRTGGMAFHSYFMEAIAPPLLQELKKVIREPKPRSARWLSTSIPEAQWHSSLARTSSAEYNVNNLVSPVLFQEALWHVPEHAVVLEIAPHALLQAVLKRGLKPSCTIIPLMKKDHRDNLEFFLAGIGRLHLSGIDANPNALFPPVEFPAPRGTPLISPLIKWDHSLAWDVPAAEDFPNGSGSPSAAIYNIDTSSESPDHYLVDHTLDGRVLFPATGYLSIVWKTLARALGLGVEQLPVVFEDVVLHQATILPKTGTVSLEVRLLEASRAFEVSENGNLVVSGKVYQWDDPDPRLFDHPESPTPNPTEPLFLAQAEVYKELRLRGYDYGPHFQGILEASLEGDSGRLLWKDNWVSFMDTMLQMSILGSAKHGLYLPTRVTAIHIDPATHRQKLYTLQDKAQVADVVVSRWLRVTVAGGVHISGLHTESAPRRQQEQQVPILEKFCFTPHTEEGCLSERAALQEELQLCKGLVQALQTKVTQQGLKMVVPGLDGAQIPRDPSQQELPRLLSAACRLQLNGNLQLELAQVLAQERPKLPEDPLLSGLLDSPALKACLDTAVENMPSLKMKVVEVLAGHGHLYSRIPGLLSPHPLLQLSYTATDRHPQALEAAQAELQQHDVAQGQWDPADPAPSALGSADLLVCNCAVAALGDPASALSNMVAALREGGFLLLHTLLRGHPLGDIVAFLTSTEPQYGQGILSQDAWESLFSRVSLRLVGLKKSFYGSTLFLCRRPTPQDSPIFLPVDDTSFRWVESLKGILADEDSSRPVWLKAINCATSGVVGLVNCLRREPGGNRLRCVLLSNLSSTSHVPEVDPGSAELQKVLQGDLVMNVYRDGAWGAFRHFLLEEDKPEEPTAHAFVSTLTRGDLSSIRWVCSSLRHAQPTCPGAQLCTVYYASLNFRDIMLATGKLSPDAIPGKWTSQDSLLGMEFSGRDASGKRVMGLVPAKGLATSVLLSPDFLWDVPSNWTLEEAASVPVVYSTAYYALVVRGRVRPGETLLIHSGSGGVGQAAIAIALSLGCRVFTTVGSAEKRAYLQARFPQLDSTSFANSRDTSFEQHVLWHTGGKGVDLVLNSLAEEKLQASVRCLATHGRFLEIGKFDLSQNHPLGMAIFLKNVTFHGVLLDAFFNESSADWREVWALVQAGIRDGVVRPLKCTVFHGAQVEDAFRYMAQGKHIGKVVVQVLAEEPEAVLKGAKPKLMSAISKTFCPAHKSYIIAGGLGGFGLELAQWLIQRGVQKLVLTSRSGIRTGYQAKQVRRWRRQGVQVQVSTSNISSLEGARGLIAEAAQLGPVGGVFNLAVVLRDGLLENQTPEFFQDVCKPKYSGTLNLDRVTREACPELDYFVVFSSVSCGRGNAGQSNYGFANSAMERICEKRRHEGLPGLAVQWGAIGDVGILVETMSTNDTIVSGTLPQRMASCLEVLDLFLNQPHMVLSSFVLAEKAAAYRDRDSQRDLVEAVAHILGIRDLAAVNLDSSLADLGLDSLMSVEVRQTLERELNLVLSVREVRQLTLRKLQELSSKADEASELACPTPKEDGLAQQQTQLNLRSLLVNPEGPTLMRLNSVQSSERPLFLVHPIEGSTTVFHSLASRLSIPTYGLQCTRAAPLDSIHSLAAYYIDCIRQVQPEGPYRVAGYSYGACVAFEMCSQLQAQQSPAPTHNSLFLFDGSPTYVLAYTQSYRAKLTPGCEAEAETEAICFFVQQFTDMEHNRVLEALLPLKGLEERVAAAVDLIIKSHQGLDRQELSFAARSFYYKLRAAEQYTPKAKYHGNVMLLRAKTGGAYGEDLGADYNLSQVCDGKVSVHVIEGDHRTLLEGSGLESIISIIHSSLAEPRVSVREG
# ADAM10 inh: human ADAM10 inhibitors, primary screen, biochemical, QFRET, HTS. recombinant ADAM10, EDANS/DABCYL FRET peptide cleavage, 3 h. inhibition, % at 7 µM. 0.62% of 370,000 active. AID 720582, 2013;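 active = inhibition above a per-campaign cutoff equal to the mean of compounds falling between control-based bounds plus 3 SD, cut at about 20% in these data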;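 also: 0% = DMSO wells while the 100% control is not disclosed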
# ADAM17 inh: ADAM17 inhibitors, primary screen, biochemical, QFRET. Disintegrin and metalloproteinase domain-containing protein 17 (Homo sapiens), P78536. recombinant ADAM17, EDANS/DABCYL FRET peptide cleavage. inhibition, % at 6.95 µM. 0.83% of 370,000 active. AID 720648, 2013;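 active = inhibition above the mean of compounds lying between control limits plus 3 SD, set per campaign, cut at about 8.5% in these data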;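 also: 0% = DMSO-only wells as the low control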
# aDG glyco act: activators of alpha-DG glycosylation, primary screen, uHTS, Pro5-aDG cells, AlphaScreen; alpha-DG glycosylation AlphaScreen (IIH6); 0% Pro5, 100% B10-LARGE cell signal; activation, % at 10 µM; 0.22% of 360,000 active; AID 624168, 2012;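 active = activation of at least 8% versus controls, or a plate z-score of at least 8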;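 also: Pro5 are CHO cells carrying HIG-tagged alpha-DG that lacks glycosylation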
# * = called active by the depositor; · = no result given.
SMILES,GRIN3A LBD mod,FAS TE block,ADAM10 inh,ADAM17 inh,aDG glyco act
N/C(=N\c1nc2ccccc2o1)NC(=O)c1ccccc1,-13.0,3.5,-2.2,-3.0,-0.1
Cc1cccc(C(=O)OCC(=O)NCc2ccc(Cl)cc2)c1,·,-9.9,-8.7,-5.4,-0.3
COc1ccc(OC)c(Cc2nnc(CCC(=O)N3CCN(C4CCCC4)CC3)o2)c1,-1.6,-2.4,-2.8,-0.3,1.0
COc1ccccc1NC(=O)Nc1nc(CC(=O)Nc2ccc(F)cc2)cs1,32.7*,13.3,-4.1,-1.2,-0.2
CCCc1cc(CNC(=O)C2CCC(=O)N(CCc3cccc(F)c3)C2)on1 (configuration not stated),-1.3,-4.8,6.9,-2.8,-0.4
O=C(N/N=C/c1[nH]c2ccccc2c1Cl)c1cccc(Br)c1,12.1*,-1.3,-356.6,-116.9,0.6
O=C1c2ccccc2C(=O)N1C(CO)C(O)c1ccc([N+](=O)[O-])cc1 (configuration not stated),-1.8,2.3,-2.6,-2.8,-0.1
CC(=O)c1cnc(Nc2ccc(C)cc2)s1,-2.7,-1.4,0.1,0.9,0.2
CCOC(=O)CCc1cccc2c1CCC2=O,1.0,-5.7,5.6,-3.9,0.0
COc1ccc(-c2cc(-c3nnc(COC(=O)c4ccc(O)cc4)o3)c3ccccc3n2)cc1OC,15.2*,10.1,-23.7,-12.8,-0.8
OC(CSc1ccccc1)CN1CCN(c2cccc(Cl)c2)CC1 (configuration not stated),-6.0,20.5,-14.6,0.9,0.3
CC(=O)C[C@@H](O)CC(=O)[C@@H]1OC(=O)CCCCCCc2ccccc21,-0.2,-2.8,1.9,-3.9,0.2
CC(CCc1ccccc1)NC(=O)c1ccc(NC(=O)c2ccc(Cl)cc2Cl)cc1 (configuration not stated),5.0,-3.3,7.2,1.5,0.0
O=C(Cc1ccc(S(=O)(=O)N2CCOCC2)s1)Nc1ccc(S(=O)(=O)N2CCCCC2)cc1,-1.4,47.9,·,·,0.0
Nc1cc(Cl)cc2c1-c1ccc(Cl)cc1C2,23.1*,37.2,2.5,4.7,-0.1
COc1ccc([C@H]2[C@H](C(=O)OC(C)(C)C)N3N=Cc4ccccc4C3C23C(=O)c2ccccc2C3=O)c(OC)c1 (some centres not stated),-12.8,12.2,-12.0,-2.0,1.1
CCCc1nc2c(=O)n(C)c(=O)[nH]c2n1CCC,14.0*,-9.8,-3.7,-1.6,-0.3
Clc1ccc(Nc2ccc(Cl)nn2)cc1,24.3*,4.3,1.1,1.1,0.0
CCN(CC)CCCN(C(=O)c1ccccc1C)c1nc(-c2ccc(OC)cc2)cs1,1.1,1.8,0.3,1.0,0.3
CC1(C)Cc2c(C#N)c(SCCO)nc(N3CCOCC3)c2CO1,-3.5,-6.6,-3.9,-4.2,-0.1
Cc1ccc2oc(=O)c3cnn(CC(=O)NCCC(C)C)c3c2c1,12.8*,-1.3,-2.3,2.9,-0.1
CSc1ccc(C2=CC(=O)C[C@H](c3ccc(F)cc3)C2)cc1,-1.1,26.6,-102.2,-30.3,-0.1
Cc1ccc(Cn2c(=N)n(CC(=O)c3ccccc3)c3ccccc32)cc1,1.9,63.7*,-11.1,0.6,11.9*
CCC(=O)Nc1cccc(NC(=S)NC(=O)c2ccccc2Cl)c1,17.2*,1.1,-9.5,-1.4,0.3
CCN(CC)S(=O)(=O)c1ccc(Oc2ccccc2)cc1,12.7*,18.0,6.1,1.8,-0.1
O=S(=O)(Nc1ccc(-c2ccc3nncn3n2)cc1)c1ccccc1F,1.9,-2.5,-7.3,-3.0,0.3
Cc1c(C(=O)Nc2nccs2)sc2nc(-c3cccs3)cc(C(F)(F)F)c12,27.6*,7.4,-122.5,-44.1,0.0
CCSc1nnc(-c2ccc(Cl)cc2Cl)o1,15.7*,7.8,1.7,-1.0,-0.1
CN(C)S(=O)(=O)c1ccc2nnn(OCC(=O)NC34CC5CC(CC(C5)C3)C4)c2c1,11.5*,4.4,-0.5,0.2,-0.3
